According to PubChem BioAssay (NCI):
About 79,000 compounds went through this panel and 15% of them were active in at least one assay; those are over-represented in the sample as a whole. Active and inactive are the calls of the source. Cut-off read from the data, not from the text of the source: active = growth inhibition above about 70%; inactive = the rest.

Tests used:
[1] = NCI Yeast Anticancer Drug Screen. Data for the rad52 strain (AID 147);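 note: 0% = growth of vehicle-treated control cultures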; settings: S. cerevisiae rad52 mutant growth inhibition, stronger effect = higher value
Outline: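 Measured: yeast growth inhibition. System: strain with a defined DNA damage repair alteration. Reference: vehicle-treated control cultures.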

[2] = NCI Yeast Anticancer Drug Screen. Data for the wt1 strain (AID 149);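 note: 0% = growth of vehicle-treated wt1 cultures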; settings: S. cerevisiae wt1 strain (SPY 50644) growth inhibition, stronger effect = higher value
Outline: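 Vehicle-normalised growth inhibition; strain wt1; compound exposure.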

[3] = NCI Yeast Anticancer Drug Screen. Data for the rad50EPP+ strain (AID 151);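 note: 0% = growth of vehicle-treated control cultures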; settings: S. cerevisiae rad50 mutant strain, stronger effect = higher value
Outline: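 One strain with a rad50 alteration (rad50EPP+) was compound-treated, its growth then compared to that of vehicle controls.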

[4] = NCI Yeast Anticancer Drug Screen. Data for the mgt1 strain (AID 153); settings: S. cerevisiae mgt1 mutant growth inhibition, stronger effect = higher value
Outline: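 After exposure of the mgt1 yeast mutant to compound, growth was measured and reported as inhibition compared with vehicle controls.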

[5] = NCI Yeast Anticancer Drug Screen. Data for the rad50 strain (AID 155);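 note: 0% = growth of vehicle-only cultures of the same strain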; settings: S. cerevisiae rad50 strain growth inhibition, stronger effect = higher value
Outline: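 A DNA repair-deficient yeast mutant serves as the test organism; compound-induced growth inhibition is calculated against vehicle-treated cells.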

[6] = NCI Yeast Anticancer Drug Screen. Data for the mec2-1 strain (AID 157); settings: S. cerevisiae mec2-1 strain, stronger effect = higher value
Outline: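 Test agents were screened against the mec2-1 yeast strain, with defined DNA repair or cell cycle alteration. Growth was scored as inhibition against vehicle-only controls.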

[7] = NCI Yeast Anticancer Drug Screen. Data for the rad14 strain (AID 159);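 note: 0% = growth of vehicle-treated control cultures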; settings: S. cerevisiae rad14 strain growth inhibition, stronger effect = higher value
Outline: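 Vehicle-treated cultures served as the baseline for growth inhibition of a DNA repair-mutant yeast strain exposed to each compound.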

[8] = NCI Yeast Anticancer Drug Screen. Data for the sgs1 mgt1 strain (AID 161);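 note: 0% = growth of cultures given vehicle only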; settings: S. cerevisiae sgs1 mgt1 strain, stronger effect = higher value
Outline: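 Mutant yeast exposed to compound; growth scored against vehicle-only wells.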

[9] = NCI Yeast Anticancer Drug Screen. Data for the CLN2oe strain (AID 163);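 note: 0% = growth of vehicle-only control cultures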; settings: S. cerevisiae CLN2oe strain, stronger effect = higher value
Outline: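 Here, growth inhibition in a cell-cycle-altered yeast strain after compound exposure was quantified against vehicle control growth.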

[10] = NCI Yeast Anticancer Drug Screen. Data for the cln2 rad14 strain (AID 165);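 note: 0% = growth equal to vehicle treated cultures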; settings: S. cerevisiae cln2 rad14 strain, stronger effect = higher value
Outline: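 Growth of compound-exposed yeast (cln2 rad14 genotype) measured and expressed as inhibition relative to vehicle.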

[11] = NCI Yeast Anticancer Drug Screen. Data for the bub3 strain (AID 167); settings: S. cerevisiae bub3 mutant strain, stronger effect = higher value
Outline: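 Inhibition values come from growth of compound-treated mutant yeast normalised to vehicle-treated controls.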

[12] = NCI Yeast Anticancer Drug Screen. Data for the wt2 strain (AID 169);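 note: 0% = growth of vehicle-treated yeast cultures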; settings: S. cerevisiae wt2 strain growth inhibition, stronger effect = higher value
Outline: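 Genetically defined yeast strains from a DNA-repair/cell-cycle panel were used. Compound-exposed yeast growth was measured, and the inhibition was calculated relative to vehicle treatment.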

[13] = NCI Yeast Anticancer Drug Screen. Data for the mlh1 strain (AID 171);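 note: 0% = growth of vehicle-treated control cultures of the same strain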; settings: S. cerevisiae mlh1 strain growth inhibition, stronger effect = higher value
Outline: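 Here the genetically defined yeast mutant is grown with each compound, and the extent to which its growth falls below that of vehicle-exposed cells is reported.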

[14] = NCI Yeast Anticancer Drug Screen. Data for the sgs1 strain (AID 173);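 note: 0% = growth of vehicle-only control cultures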; settings: S. cerevisiae sgs1 mutant, stronger effect = higher value
Outline: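 Relative growth inhibition, referenced to vehicle, was determined in a yeast strain with a defined alteration affecting DNA damage repair or cell cycle control after compound exposure.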

[15] = NCI Yeast Anticancer Drug Screen. Data for the mlh1 rad18 strain (AID 175); settings: S. cerevisiae mlh1 rad18 strain growth inhibition, stronger effect = higher value
Outline: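 In this whole-cell yeast screen, a strain with altered DNA damage repair is challenged with compound, and its growth is measured against matched vehicle-treated controls.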

[16] = NCI Yeast Anticancer Drug Screen. Data for the rad18 strain (AID 177); settings: S. cerevisiae rad18 mutant growth inhibition, stronger effect = higher value
Outline: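 Screen uses a yeast strain with a defined lesion in DNA damage repair; compound effect is read as loss of growth compared to untreated vehicle cultures.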

[17] = at 5.0 µM (retest, dose inferred, filed as 0.5)
[18] = at 50.0 µM (retest, dose inferred, filed as 5.0)

Measured: growth inhibition

Cc1ccc(S(=O)(=O)Oc2cc(Cl)c(Cl)cc2Cl)cc1
inactive: [1]; at 1.2 µM -1% | [1]; at 3.7 µM 4% | [1]; at 11.0 µM 9% | [1]; at 33.0 µM -5% | [1]; at 100.0 µM 17% | [2]; at 1.2 µM -2% | [2]; at 3.7 µM -4% | [2]; at 11.0 µM -7% | [2]; at 33.0 µM -9% | [2]; at 100.0 µM -12% | [3]; at 1.2 µM -1% | [3]; at 3.7 µM 9% | [3]; at 11.0 µM 27% | [3]; at 33.0 µM 28% | [3]; at 100.0 µM 66% | [4]; at 1.2 µM 0% | [4]; at 3.7 µM -2% | [4]; at 11.0 µM -6% | [4]; at 33.0 µM -9% | [4]; at 100.0 µM -8% | [5]; at 1.2 µM -2% | [5]; at 3.7 µM 6% | [5]; [17] 9% | [5]; at 11.0 µM 11% | [5]; at 33.0 µM 3% | [5]; [18] 7% | [5]; at 50.0 µM -6.5% | [5]; at 100.0 µM 17% | [6]; at 1.2 µM -1% | [6]; at 3.7 µM -1% | [6]; [17] -29% | [6]; at 11.0 µM -5% | [6]; at 33.0 µM -9% | [6]; [18] -17% | [6]; at 50.0 µM -21.8% | [6]; at 100.0 µM -6% | [7]; at 1.2 µM -4% | [7]; at 3.7 µM 4% | [7]; at 11.0 µM 2% | [7]; at 33.0 µM -7% | [7]; at 100.0 µM 2% | [8]; [17] 23% | [8]; [18] 25% | [8]; at 50.0 µM 7.65% | [9]; at 1.2 µM -2% | [9]; at 3.7 µM -6% | [9]; at 11.0 µM -10% | [9]; at 33.0 µM -18% | [9]; at 100.0 µM -18% | [10]; [17] 4% | [10]; [18] 3% | [10]; at 50.0 µM -9.8% | [11]; at 1.2 µM 1% | [11]; at 3.7 µM 3% | [11]; [17] 4% | [11]; at 11.0 µM 3% | [11]; at 33.0 µM -2% | [11]; [18] 40% | [11]; at 50.0 µM 10.2% | [11]; at 100.0 µM -4% | [12]; at 1.2 µM 1% | [12]; at 3.7 µM -9% | [12]; at 11.0 µM -14% | [12]; at 33.0 µM -9% | [12]; at 100.0 µM -8% | [13]; at 1.2 µM 1% | [13]; at 3.7 µM 1% | [13]; at 11.0 µM 2% | [13]; at 33.0 µM -6% | [13]; at 100.0 µM 8% | [14]; at 1.2 µM -19% | [14]; at 3.7 µM -14% | [14]; at 11.0 µM -18% | [14]; at 33.0 µM 0% | [14]; at 100.0 µM 12% | [15]; [17] 18% | [15]; [18] 53% | [15]; at 50.0 µM 2.3% | [16]; at 1.2 µM -5% | [16]; at 3.7 µM -2% | [16]; at 11.0 µM 1% | [16]; at 33.0 µM -3% | [16]; at 100.0 µM 11%

O=C1C=CC(=Nc2ccc3c(c2)Cc2cc(NC(=O)C(F)(F)F)ccc2-3)O1
inactive: [1]; at 1.2 µM 4% | [1]; at 3.7 µM 8% | [1]; at 11.0 µM 21% | [1]; at 33.0 µM 33% | [2]; at 1.2 µM 3% | [2]; at 3.7 µM 4% | [2]; at 11.0 µM 11% | [2]; at 33.0 µM 20% | [3]; at 1.2 µM 8% | [3]; at 3.7 µM 40% | [4]; at 1.2 µM 1% | [4]; at 3.7 µM 5% | [4]; at 11.0 µM 12% | [4]; at 33.0 µM 36% | [5]; at 1.2 µM 2% | [5]; at 3.7 µM 7% | [5]; [17] 44% | [5]; at 11.0 µM 20% | [5]; at 33.0 µM 55% | [6]; at 1.2 µM 5% | [6]; at 3.7 µM 14%
active: [1]; at 100.0 µM 97% | [2]; at 100.0 µM 95% | [3]; at 11.0 µM 81% | [3]; at 33.0 µM 91% | [3]; at 100.0 µM 98% | [4]; at 100.0 µM 96% | [5]; [18] 96% | [5]; at 50.0 µM 82.4% | [5]; at 100.0 µM 97%
